Results on one sequence are retold here after PMC7862700, “An all-to-all approach to the identification of sequence-specific readers for epigenetic DNA modifications on cytosine”.

Common to all, as to assay: DAPPL (digital affinity profiling via proximity ligation, sequencing); 10 mM Tris-HCl pH 7.5, 50 mM NaCl, 1 mM DTT, 4% glycerol, room temperature, 30 min; GST-TFs on glutathione beads, 16-mer random dsDNA library, 0.1% formaldehyde crosslink after washing; high values mean tight binding
In assay [1] the target is T1, FEV (Homo sapiens, UniProt Q99581 1-238).
T1 sequence: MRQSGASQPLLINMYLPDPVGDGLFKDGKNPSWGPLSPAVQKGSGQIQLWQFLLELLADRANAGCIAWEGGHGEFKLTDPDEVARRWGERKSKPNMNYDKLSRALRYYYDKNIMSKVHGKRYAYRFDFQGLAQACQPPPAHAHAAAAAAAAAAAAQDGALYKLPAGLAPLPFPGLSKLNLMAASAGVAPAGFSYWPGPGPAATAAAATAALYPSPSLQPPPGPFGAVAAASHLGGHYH
The following applies: protein: recombinant; tags: N-terminal GST; dsDNA, one strand shown. The gist of the method: (§1)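 In yeast, human transcription factors were expressed with a GST fusion, then pulled down on glutathione beads and given DNA barcodes. Pooled with a tag-only sample, they were exposed to 200 nmole of a 16-mer random double-stranded DNA library (Tris/NaCl/DTT/glycerol buffer, room temperature, 30 min), washed, crosslinked with 0.1% formaldehyde, proximity-ligated using BsaI/T4 ligase for 1 h at 37 °C, PCR-amplified and read on an Illumina NextSeq500. Each hexamer's frequency of reads for a factor, divided by the matching frequency for the tag-only sample, gives the binding signal.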

Assay [2] addresses ETV5 (Homo sapiens, UniProt P41161 1-510). To be noted: protein: recombinant; tags: N-terminal GST; dsDNA, one strand shown. The gist of the method: as §1
The target of assay [3] is HSF1 (Homo sapiens, UniProt Q00613 1-529). The following applies: protein: recombinant; tags: N-terminal GST; chain copies: 3; dsDNA, one strand shown. The gist of the method: as §1
Chain of HSF1 (Q00613 whole entry): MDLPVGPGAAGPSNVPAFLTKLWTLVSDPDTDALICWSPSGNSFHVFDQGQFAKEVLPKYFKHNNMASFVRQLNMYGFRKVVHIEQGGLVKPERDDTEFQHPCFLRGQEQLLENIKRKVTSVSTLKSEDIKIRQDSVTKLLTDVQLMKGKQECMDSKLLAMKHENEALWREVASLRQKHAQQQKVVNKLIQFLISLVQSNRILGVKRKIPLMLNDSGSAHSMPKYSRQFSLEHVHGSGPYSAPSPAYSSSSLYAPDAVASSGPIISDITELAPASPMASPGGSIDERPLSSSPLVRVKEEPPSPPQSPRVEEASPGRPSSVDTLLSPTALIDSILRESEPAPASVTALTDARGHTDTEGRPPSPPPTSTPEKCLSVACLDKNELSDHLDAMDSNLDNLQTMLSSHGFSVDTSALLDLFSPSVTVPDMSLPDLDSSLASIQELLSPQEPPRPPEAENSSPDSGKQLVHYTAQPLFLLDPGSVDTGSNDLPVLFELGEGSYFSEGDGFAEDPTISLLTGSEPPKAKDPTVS
The target in assay [4] is T2, SPIC (Homo sapiens, UniProt Q8N5J4 1-248).
T2 sequence: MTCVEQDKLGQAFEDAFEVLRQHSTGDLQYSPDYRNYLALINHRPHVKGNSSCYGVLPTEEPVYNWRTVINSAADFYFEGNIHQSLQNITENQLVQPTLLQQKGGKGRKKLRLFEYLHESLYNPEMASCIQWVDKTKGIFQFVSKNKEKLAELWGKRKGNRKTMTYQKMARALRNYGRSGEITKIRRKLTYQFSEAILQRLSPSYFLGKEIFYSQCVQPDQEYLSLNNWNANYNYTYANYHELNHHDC
To be noted: protein: recombinant; tags: N-terminal GST; dsDNA, one strand shown. The gist of the method: as §1

In assay [5] the target is ELF4 (Homo sapiens, UniProt Q99607 1-663). The following applies: protein: recombinant; tags: N-terminal GST; dsDNA, one strand shown. The gist of the method: as §1
Chain of ELF4 (Q99607 whole entry): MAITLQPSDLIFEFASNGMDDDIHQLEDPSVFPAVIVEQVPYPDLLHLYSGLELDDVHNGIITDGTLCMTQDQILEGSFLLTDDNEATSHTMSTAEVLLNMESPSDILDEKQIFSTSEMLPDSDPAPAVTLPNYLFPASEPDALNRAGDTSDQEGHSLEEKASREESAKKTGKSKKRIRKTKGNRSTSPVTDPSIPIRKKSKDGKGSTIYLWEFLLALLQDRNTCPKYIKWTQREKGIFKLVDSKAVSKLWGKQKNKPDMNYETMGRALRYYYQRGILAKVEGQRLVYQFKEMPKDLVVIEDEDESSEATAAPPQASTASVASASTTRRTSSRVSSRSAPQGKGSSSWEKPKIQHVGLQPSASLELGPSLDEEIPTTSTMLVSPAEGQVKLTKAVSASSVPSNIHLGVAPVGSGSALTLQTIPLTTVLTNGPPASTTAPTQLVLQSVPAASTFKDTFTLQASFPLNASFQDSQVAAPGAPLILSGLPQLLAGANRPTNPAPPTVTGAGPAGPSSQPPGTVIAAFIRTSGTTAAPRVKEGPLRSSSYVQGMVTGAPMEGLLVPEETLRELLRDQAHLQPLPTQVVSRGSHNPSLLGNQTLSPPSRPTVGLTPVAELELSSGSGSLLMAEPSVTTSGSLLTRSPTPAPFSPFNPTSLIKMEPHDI
Assay [6] addresses T3, ELK4 (Homo sapiens, UniProt P28324-2 1-405).
T3 sequence: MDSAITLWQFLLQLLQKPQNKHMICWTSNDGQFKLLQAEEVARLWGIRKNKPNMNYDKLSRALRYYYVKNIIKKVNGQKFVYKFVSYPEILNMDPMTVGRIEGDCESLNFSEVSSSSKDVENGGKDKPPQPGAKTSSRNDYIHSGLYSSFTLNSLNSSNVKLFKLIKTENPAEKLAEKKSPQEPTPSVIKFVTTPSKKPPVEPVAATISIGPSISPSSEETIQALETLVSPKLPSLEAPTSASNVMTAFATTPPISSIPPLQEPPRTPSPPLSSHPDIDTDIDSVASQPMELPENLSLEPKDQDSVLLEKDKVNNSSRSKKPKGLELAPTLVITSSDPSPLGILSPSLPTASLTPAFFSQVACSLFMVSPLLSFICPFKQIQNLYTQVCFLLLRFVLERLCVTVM
The following applies: protein: recombinant; tags: N-terminal GST; dsDNA, one strand shown. The gist of the method:
as §1

Assay [7] addresses T4, ETV2 (Homo sapiens, UniProt O00321 1-342).
T4 sequence: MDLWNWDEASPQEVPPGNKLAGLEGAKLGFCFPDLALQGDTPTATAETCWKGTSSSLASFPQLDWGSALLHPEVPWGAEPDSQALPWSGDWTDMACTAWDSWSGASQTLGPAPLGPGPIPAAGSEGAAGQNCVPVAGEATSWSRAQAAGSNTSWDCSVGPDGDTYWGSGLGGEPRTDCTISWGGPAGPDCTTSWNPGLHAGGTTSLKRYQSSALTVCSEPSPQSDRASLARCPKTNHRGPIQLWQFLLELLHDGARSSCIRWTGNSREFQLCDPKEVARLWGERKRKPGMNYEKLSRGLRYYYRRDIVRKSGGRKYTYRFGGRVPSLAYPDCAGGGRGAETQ
The following applies: protein: recombinant; tags: N-terminal GST; dsDNA, one strand shown. The gist of the method:
as §1

Assay [8] concerns the target T5, ELF3 (Homo sapiens, UniProt P78545 1-371).
T5 sequence: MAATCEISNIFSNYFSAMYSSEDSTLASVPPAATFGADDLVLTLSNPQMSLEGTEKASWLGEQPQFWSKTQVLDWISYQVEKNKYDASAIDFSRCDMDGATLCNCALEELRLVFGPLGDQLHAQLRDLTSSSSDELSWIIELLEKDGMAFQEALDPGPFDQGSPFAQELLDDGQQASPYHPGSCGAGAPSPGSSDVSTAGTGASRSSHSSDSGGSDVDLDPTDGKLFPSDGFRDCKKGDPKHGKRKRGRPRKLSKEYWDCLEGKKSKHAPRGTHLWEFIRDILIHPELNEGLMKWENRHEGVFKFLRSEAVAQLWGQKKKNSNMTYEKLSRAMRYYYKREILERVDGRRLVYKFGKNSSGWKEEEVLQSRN
The following applies: protein: recombinant; tags: N-terminal GST; dsDNA, one strand shown. The gist of the method: as §1

Assay [9] has as its target CRX (Homo sapiens, UniProt O43186 1-299). The following applies: protein: recombinant; tags: N-terminal GST; dsDNA, one strand shown. The gist of the method:
as §1

Assay [10] concerns the target ETV1 (Homo sapiens, UniProt P50549 1-477). The following applies: protein: recombinant; tags: N-terminal GST; dsDNA, one strand shown. The gist of the method:
as §1

In assay [11] the target is T6, ERF (Homo sapiens, UniProt P50548 1-548).
T6 sequence: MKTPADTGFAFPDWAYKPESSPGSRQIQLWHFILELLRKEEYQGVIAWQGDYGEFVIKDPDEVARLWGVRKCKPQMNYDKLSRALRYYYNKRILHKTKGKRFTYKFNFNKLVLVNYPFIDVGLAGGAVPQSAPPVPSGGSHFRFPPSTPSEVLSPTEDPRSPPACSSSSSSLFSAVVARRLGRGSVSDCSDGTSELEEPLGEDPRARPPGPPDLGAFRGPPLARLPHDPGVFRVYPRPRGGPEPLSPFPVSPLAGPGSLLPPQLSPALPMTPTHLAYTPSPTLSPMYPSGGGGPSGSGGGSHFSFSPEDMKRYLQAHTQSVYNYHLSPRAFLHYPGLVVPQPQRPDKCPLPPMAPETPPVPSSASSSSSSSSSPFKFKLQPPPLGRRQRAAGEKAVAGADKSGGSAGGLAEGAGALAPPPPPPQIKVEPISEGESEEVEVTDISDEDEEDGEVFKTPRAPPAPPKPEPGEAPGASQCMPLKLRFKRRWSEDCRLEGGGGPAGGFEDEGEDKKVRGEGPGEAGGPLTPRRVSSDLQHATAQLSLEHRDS
The following applies: protein: recombinant; tags: N-terminal GST; dsDNA, one strand shown. The gist of the method:
as §1

For assay [12], the target named is T7, ETV3L (Homo sapiens, UniProt Q6ZN32 1-361).
T7 sequence: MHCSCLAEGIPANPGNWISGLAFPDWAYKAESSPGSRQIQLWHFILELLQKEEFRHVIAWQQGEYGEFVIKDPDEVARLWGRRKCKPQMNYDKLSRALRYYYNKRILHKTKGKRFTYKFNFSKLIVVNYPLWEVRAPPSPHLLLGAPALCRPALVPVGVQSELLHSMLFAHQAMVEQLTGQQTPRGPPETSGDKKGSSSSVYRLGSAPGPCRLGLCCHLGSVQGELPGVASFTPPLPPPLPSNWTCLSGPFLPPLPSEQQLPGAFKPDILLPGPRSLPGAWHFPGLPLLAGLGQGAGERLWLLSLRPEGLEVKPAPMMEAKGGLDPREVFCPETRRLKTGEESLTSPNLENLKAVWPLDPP
To be noted: protein: recombinant; tags: N-terminal GST; dsDNA, one strand shown. The gist of the method:
as §1

Assay [13] deals with T8, ETS2 (Homo sapiens, UniProt P15036 1-469).
T8 sequence: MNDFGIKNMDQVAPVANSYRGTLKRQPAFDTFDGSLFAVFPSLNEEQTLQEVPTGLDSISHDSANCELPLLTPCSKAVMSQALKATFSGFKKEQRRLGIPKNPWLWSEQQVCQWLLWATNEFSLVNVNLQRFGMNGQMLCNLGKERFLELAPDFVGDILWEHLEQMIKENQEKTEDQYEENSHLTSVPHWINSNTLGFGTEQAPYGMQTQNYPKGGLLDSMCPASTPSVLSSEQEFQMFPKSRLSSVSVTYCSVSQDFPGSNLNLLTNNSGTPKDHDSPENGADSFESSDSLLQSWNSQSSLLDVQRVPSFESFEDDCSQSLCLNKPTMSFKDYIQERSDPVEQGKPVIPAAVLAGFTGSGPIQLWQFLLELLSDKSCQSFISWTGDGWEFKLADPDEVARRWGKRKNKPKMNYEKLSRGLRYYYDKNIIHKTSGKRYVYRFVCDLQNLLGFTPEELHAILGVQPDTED
The following applies: protein: recombinant; tags: N-terminal GST; dsDNA, one strand shown. The gist of the method:
as §1

Assay [14] has as its target T9, SPDEF (Homo sapiens, UniProt O95238 1-335).
T9 sequence: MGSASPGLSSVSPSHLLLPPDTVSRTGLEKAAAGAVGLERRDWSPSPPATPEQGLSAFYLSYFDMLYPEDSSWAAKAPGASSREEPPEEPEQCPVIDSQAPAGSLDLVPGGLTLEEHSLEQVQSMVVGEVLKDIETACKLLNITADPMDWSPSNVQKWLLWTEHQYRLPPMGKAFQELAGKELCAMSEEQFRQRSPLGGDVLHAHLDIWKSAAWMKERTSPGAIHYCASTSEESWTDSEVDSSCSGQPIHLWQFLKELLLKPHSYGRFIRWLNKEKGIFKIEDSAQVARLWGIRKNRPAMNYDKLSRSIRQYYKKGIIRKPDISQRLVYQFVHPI
The following applies: protein: recombinant; tags: N-terminal GST; dsDNA, one strand shown. The gist of the method:
as §1

The target in assay [15] is T10, ETV7 (Homo sapiens, UniProt Q9Y603 1-341).
T10 sequence: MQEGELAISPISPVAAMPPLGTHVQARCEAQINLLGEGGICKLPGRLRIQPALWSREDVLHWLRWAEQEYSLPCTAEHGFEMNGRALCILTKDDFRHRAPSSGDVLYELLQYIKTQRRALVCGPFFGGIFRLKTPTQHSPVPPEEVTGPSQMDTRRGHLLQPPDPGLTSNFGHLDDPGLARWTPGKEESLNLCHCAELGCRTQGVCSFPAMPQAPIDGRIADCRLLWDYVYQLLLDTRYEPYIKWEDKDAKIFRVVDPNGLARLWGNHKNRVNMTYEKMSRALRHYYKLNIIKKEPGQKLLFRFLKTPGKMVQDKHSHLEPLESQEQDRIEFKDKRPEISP
To be noted: protein: recombinant; tags: N-terminal GST; dsDNA, one strand shown. The gist of the method:
as §1

Assay [16] has as its target T11, ELF5 (Homo sapiens, UniProt Q9UKW6-2 1-255).
T11 sequence: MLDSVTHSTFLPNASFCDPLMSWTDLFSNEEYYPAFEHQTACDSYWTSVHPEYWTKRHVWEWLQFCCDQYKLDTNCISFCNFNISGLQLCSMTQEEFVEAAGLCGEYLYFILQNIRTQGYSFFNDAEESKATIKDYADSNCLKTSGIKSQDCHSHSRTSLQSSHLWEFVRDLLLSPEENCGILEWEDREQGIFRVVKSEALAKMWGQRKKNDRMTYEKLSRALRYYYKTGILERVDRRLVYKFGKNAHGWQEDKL
To be noted: protein: recombinant; tags: N-terminal GST; dsDNA, one strand shown. The gist of the method: as §1

Assay [17] addresses T12, ETV3 (Homo sapiens, UniProt P41162-2 1-143).
T12 sequence: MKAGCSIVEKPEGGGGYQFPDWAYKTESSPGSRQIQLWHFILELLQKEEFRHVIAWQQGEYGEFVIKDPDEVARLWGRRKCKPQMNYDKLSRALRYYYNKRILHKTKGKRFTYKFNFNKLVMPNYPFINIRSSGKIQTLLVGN
The following applies: protein: recombinant; tags: N-terminal GST; dsDNA, one strand shown. The gist of the method: as §1

The target of assay [18] is ETV6 (Homo sapiens, UniProt P41212 1-452). To be noted: protein: recombinant; tags: N-terminal GST; dsDNA, one strand shown. The gist of the method:
as §1

Chain of ETV1 (P50549 whole entry): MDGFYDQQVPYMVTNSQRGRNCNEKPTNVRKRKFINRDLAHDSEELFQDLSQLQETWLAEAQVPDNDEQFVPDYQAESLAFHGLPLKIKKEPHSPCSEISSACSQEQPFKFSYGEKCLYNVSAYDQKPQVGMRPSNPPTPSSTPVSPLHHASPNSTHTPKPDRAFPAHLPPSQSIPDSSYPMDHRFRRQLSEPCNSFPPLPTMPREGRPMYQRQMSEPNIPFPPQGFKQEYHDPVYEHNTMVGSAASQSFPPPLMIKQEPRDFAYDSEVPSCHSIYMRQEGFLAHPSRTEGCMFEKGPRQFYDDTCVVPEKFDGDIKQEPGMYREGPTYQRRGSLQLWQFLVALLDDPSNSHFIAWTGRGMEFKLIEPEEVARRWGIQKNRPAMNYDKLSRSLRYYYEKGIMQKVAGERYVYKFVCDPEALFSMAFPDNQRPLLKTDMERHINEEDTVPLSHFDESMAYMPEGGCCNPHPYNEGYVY
Chain of ETV6 (P41212 whole entry): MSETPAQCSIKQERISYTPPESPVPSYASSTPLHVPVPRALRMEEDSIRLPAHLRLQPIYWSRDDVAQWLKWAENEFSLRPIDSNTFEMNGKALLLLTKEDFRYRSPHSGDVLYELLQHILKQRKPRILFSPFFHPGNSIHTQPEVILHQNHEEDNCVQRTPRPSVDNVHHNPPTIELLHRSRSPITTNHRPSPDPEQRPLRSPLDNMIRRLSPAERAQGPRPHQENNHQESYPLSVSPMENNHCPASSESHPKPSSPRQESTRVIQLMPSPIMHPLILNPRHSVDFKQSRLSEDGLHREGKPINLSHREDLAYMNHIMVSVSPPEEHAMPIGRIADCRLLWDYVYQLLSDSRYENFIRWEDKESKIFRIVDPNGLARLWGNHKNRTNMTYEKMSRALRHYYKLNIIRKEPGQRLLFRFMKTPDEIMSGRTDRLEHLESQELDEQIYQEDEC
Chain of ETV5 (P41161 whole entry): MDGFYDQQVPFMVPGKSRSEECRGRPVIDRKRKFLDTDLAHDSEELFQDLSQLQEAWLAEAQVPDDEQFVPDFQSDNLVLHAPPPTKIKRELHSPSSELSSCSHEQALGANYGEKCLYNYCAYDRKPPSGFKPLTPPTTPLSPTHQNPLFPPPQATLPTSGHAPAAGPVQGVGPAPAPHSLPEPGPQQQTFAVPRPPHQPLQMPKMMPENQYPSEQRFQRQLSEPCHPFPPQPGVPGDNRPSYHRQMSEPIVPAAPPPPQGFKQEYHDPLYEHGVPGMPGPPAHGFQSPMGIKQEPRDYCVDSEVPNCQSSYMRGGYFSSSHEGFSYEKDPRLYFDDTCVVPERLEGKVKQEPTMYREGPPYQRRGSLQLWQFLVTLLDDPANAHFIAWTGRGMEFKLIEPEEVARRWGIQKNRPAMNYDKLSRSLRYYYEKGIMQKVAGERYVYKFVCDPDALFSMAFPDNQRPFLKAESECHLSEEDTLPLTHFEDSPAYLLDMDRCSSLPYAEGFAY
Chain of CRX (O43186 whole entry): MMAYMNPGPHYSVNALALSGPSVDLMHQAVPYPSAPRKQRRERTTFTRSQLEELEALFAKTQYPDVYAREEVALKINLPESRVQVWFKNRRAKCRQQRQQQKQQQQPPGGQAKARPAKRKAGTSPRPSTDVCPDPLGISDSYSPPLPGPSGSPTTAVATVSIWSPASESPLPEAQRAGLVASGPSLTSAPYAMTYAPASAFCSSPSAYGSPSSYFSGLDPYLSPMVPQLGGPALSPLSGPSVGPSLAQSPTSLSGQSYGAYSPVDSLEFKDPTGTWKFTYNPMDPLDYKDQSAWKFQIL

As to CTGACT, the binding signal was 1.32 fold enrichment (6-mer frequency, TF over GST control) in assay [1]; 1.23 fold enrichment (6-mer frequency, TF over GST control) in [2]; 1.05 fold enrichment (6-mer frequency, TF over GST control) in assay [3]; 1.24 fold enrichment (6-mer frequency, TF over GST control) in [4]; 1.37 fold enrichment (6-mer frequency, TF over GST control) in assay [5]; 1.22 fold enrichment (6-mer frequency, TF over GST control) in assay [6]. Moreover, the binding signal in assay [7] was 1.48 fold enrichment (6-mer frequency, TF over GST control); in [8], 1.52 fold enrichment (6-mer frequency, TF over GST control); in [9], 1.07 fold enrichment (6-mer frequency, TF over GST control); in assay [10] it was 1.4 fold enrichment (6-mer frequency, TF over GST control); in assay [11], 1.33 fold enrichment (6-mer frequency, TF over GST control); in assay [12], 1.22 fold enrichment (6-mer frequency, TF over GST control). The binding signal in assay [13] is 1.42 fold enrichment (6-mer frequency, TF over GST control); in [14], 1.22 fold enrichment (6-mer frequency, TF over GST control); in assay [15], 1.33 fold enrichment (6-mer frequency, TF over GST control); in assay [16], 1.32 fold enrichment (6-mer frequency, TF over GST control); in assay [17], 1.28 fold enrichment (6-mer frequency, TF over GST control); in [18] it was 1.24 fold enrichment (6-mer frequency, TF over GST control).
